MITF inhib: inhibitors of MITF, primary screen, MITF inhibitor project, cell-based, luminescence | TRPM1 promoter luciferase, 24 h | inhibition, % (test concentration not listed) | AID 2240, 2010 | 37,000 tested, 0.28% active; in the data active = inhibition above about 85%; inconclusive = no clear call, values can overlap the other calls; inactive = below about 68%;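 also: human melanocyte line stably carrying TRPM1 promoter luciferase reporter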
NOMO-1 viab: NOMO-1 AML cell viability reduction, primary screen, STK33 inhibitor project, CellTiter-Glo luminescence | NOMO-1 AML viability, 72 h | inhibition, % (concentration not given with the values) | 37,000 tested, 7.5% active | AID 2330, 2010; in the data active = inhibition above about 80%; inconclusive = no clear call, values can overlap the other calls
Shh pathway inh: Hedgehog pathway signaling inhibitors, primary screen, luminescence, Shh-LIGHT2 cells, Gli-luciferase. Shh-LIGHT2 Gli-luciferase reporter, 30 h. inhibition, % (test concentration not listed). 22,000 tested, 2.1% active;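 active = mean inhibition across valid replicates above about 65%, limit read from the data; inconclusive = mean under the limit, yet half or more replicates past it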;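 also: pathway switched on by Shh-conditioned medium diluted 1 in 25 in low serum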
Hits are given with their value; n = inactive; u = inconclusive; x = no result given. A selection: hits, their analogues and other compounds. The true share with any hit is near 8.1%.

SMILES	MITF inhib	NOMO-1 viab	Shh pathway inh
CCCC1O[C@@H]2C[C@H]3[C@@H]4CCC5=CC(=O)C=C[C@]5(C)[C@H]4[C@@H](O)C[C@]3(C)[C@]2(C(=O)CO)O1 (some centres undefined)	n	n	n
COc1cc(OC)c(C(O)C(C)O)cc1OC (centres undefined)	n	89.6	n
C[C@H](CO)N1C[C@H](C)[C@H](CN(C)Cc2ccncc2)Oc2ccc(NC(=O)Nc3ccc(C(F)(F)F)cc3)cc2CC1=O	n	126.1	n
Cc1ccc2ccc(C(Nc3ccccn3)c3cccc([N+](=O)[O-])c3)c(O)c2n1 (centres undefined)	n	112.1	x
CSc1sc(C(=O)Sc2ccccc2)cc1S(=O)(=O)C(C)C	n	106	n
O=C(CSc1nnc(-c2ccncc2)o1)c1cc2ccccc2oc1=O	n	n	x
C[C@H]1CN([C@@H](C)CO)C(=O)c2cccc(NC(=O)CCCCCC(=O)Nc3ccccc3N)c2O[C@H]1CN(C)S(=O)(=O)c1ccccc1	n	n	x
COc1ccc(NC(=O)CNC(=O)c2cccc(C)c2)cc1	n	n	x
C[C@@H]1CN([C@@H](C)CO)C(=O)Cc2cc(NC(=O)Cc3cn(C)c4ccccc34)ccc2O[C@@H]1CN(C)Cc1ccc(-c2ccccc2)cc1	n	n	n
C[C@H]1CN([C@@H](C)CO)C(=O)c2cccc(NC(=O)Nc3ccc(F)cc3)c2O[C@H]1CN(C)Cc1ccc(C(=O)Nc2ccccc2N)cc1	n	127.2	x
COc1cccc(NC(=O)CSc2nnc(-c3cccc(C)c3)n2-c2ccccc2)c1	n	n	x
CCN(CC(=O)Nc1ccc(I)cc1)S(=O)(=O)c1ccc2ccccc2c1	n	n	x
C[C@@H]1CN([C@H](C)CO)C(=O)c2cc(NC(=O)CCN3CCOCC3)ccc2O[C@@H]1CN(C)Cc1ccc(-c2ccccc2)cc1	n	n	n
C[C@H]1CN([C@@H](C)CO)C(=O)c2cccc(NC(=O)C3CCCCC3)c2O[C@H]1CN(C)Cc1ccc(Oc2ccccc2)cc1	n	n	n
C[C@H]1CN([C@@H](C)CO)C(=O)c2cc(NC(=O)CCC(F)(F)F)ccc2O[C@@H]1CN(C)Cc1ccc2c(c1)OCO2	n	n	x
Cc1ccc2nc(-c3ccc(NC(=O)CN4CCN(C(=O)C5CCCO5)CC4)cc3)sc2c1 (centres undefined)	n	n	x
C[C@@H]1CN([C@H](C)CO)C(=O)Cc2cc(NC(=O)Nc3ccc(C(F)(F)F)cc3)ccc2O[C@@H]1CN(C)Cc1ccc(C(=O)Nc2ccccc2N)cc1	n	138	x
COc1ccc2c(c1)CCC1C2CCC2(C)C1C[C@@H](O)C2O (some centres undefined)	n	n	n
C[C@H]1CN([C@@H](C)CO)C(=O)Cc2cc(NS(=O)(=O)c3ccc(Cl)cc3)ccc2O[C@H]1CN(C)Cc1ccccc1	n	100.7	n
C[C@H]1CN([C@@H](C)CO)C(=O)Cc2cc(NC(=O)Nc3ccc(C(F)(F)F)cc3)ccc2O[C@@H]1CN(C)Cc1ccc2c(c1)OCO2	n	n	n
O=C(COc1ccccc1C(=O)Nc1cccc(Cl)c1Cl)Nc1ccc(N2CCOCC2)c(Cl)c1	n	n	x
O=C(COc1cc(O)c2c(=O)c3ccccc3oc2c1)c1ccc(Cl)cc1	n	116.8	x
C[C@@H]1CN([C@H](C)CO)C(=O)c2cc(NS(=O)(=O)c3ccc(Cl)cc3)ccc2O[C@@H]1CN(C)S(=O)(=O)c1ccccc1	n	n	n
C[C@H](CO)N1C[C@H](C)[C@@H](CN(C)Cc2ccccc2)Oc2c(NC(=O)Nc3ccc(C(F)(F)F)cc3)cccc2C1=O	n	115.2	n
O=C1/C(=C/c2c[nH]c3ccccc23)CSc2ccccc21	n	113.2	x
SMILES	MITF inhib	NOMO-1 viab	Shh pathway inh
Cc1c(C#N)c(Sc2n[nH]c(=O)n2C2CCCCC2)nc2ccccc12	n	n	n
C[C@H]1CN([C@@H](C)CO)C(=O)c2cccc(NC(=O)Nc3ccc(F)cc3)c2O[C@@H]1CN(C)Cc1ccccc1	n	101	n
C[C@H](CO)N1C[C@H](C)[C@H](CN(C)Cc2ccc(C(=O)Nc3ccccc3N)cc2)Oc2ccc(NC(=O)Nc3ccc4c(c3)OCO4)cc2CC1=O	n	126.9	x
C[C@H](CO)N1C[C@H](C)[C@@H](CN(C)S(=O)(=O)c2ccccc2)Oc2c(NC(=O)CCCCCC(=O)Nc3ccccc3N)cccc2C1=O	n	n	x
CCCc1ccc(-c2cc(C(=O)NCc3cnn(C)c3)c3ccccc3n2)cc1	n	n	x
CC(C)=CCc1cc2c(cc1O)O[C@H]1c3ccc(O)c(O)c3OC[C@@H]21	n	104.7	n
O=C(CSc1ncnc2scc(-c3ccc(Cl)cc3)c12)Nc1ccc2c(c1)OCCO2	n	n	x
CC(=O)c1ccc(NC(=O)CSc2nc(C)cc(C)c2C#N)cc1	n	n	x
CNC(=S)N1N=C2c3ccccc3CCC2C1c1ccc(OC)cc1 (centres undefined)	n	n	x
O=C(COc1ccccc1[N+](=O)[O-])Nc1cccc(Cl)c1N1CCOCC1	n	83	x
C[C@@H]1CN([C@@H](C)CO)C(=O)c2cccc(NC(=O)Nc3ccccc3)c2O[C@H]1CN(C)C(=O)Nc1ccc(C(F)(F)F)cc1	n	n	n
C[C@H](CO)N1C[C@H](C)[C@H](CN(C)C(=O)NC2CCCCC2)Oc2ccc(NC(=O)Nc3ccc(C(F)(F)F)cc3)cc2CC1=O	n	n	n
C[C@@H]1CCCCO[C@@H](CN(C)Cc2ccc(C(F)(F)F)cc2)[C@@H](C)CN([C@H](C)CO)C(=O)c2cc(NC(=O)Nc3ccc(F)cc3)ccc2O1	n	n	n
C[C@@H]1CN([C@@H](C)CO)C(=O)Cc2cc(NC(=O)Nc3ccc(C(F)(F)F)cc3)ccc2O[C@@H]1CN(C)S(=O)(=O)c1ccc(F)cc1	n	100	n
C[C@@H]1CN([C@H](C)CO)C(=O)Cc2cc(NC(=O)Nc3ccc(C(F)(F)F)cc3)ccc2O[C@@H]1CN(C)Cc1ccc2c(c1)OCO2	n	115	n
C[C@H]1CN([C@@H](C)CO)C(=O)Cc2cc(NC(=O)Nc3cccc4ccccc34)ccc2O[C@@H]1CN(C)Cc1ccc(C(=O)Nc2ccccc2N)cc1	n	n	x
COc1ccc(CN2C(=O)c3cccc4cccc(c34)C2=O)cc1S(=O)(=O)N1CCOCC1	n	n	x
COc1ccc(NC(=O)Nc2ccc3c(c2)C(=O)N([C@H](C)CO)C[C@@H](C)[C@@H](CN(C)C(=O)NC2CCCCC2)O3)cc1	n	n	n
C[C@@H]1CCCCO[C@H](CN(C)Cc2ccc(Cl)c(Cl)c2)[C@@H](C)CN([C@H](C)CO)C(=O)c2cc(NC(=O)NC3CCCCC3)ccc2O1	n	n	n
Cc1ccc(S(=O)(=O)Nc2ccccc2CNc2cnc3ccccc3c2)cc1	n	n	x
CC(C)NC(=O)N(C)C[C@H]1Oc2c(NC(=O)NC3CCCCC3)cccc2C(=O)N([C@H](C)CO)C[C@H]1C	n	n	68.6
COc1cc(-c2cc(O)c(OC)c(OC)c2)cc(O)c1OC	n	n	n
O=C(/C=C/c1ccccc1)CC(O)(c1ccccc1)C(F)(F)F (centres undefined)	n	121.9	n
CSc1cccc(NC(=O)CN(c2ccc3c(c2)OCCO3)S(C)(=O)=O)c1	n	n	x
COc1ccc(CN2C(=O)C(O)(CC(=O)c3c(C)coc3C)c3ccccc32)cc1OC (centres undefined)	n	n	x
COc1ccccc1NC(=O)Cn1nnc(-c2cccs2)n1	n	n	x
COc1cc(O)c2c(c1)O[C@H](c1ccc(O)c(O)c1)[C@@H](O)C2=O	x	x	n
Cc1nc(SCC(=O)N2CCc3ccccc32)c2c3c(sc2n1)CCCC3	n	n	x
C[C@H](CO)N1C[C@H](C)[C@@H](CN(C)Cc2ccc(C(=O)Nc3ccccc3N)cc2)Oc2ccc(NS(=O)(=O)c3ccc(Cl)cc3)cc2C1=O	n	n	x
COc1ccc(CN(C)C[C@H]2Oc3ccc(NC(=O)CCCCCC(=O)Nc4ccccc4N)cc3CC(=O)N([C@@H](C)CO)C[C@H]2C)cc1	n	n	x

Source: PubChem
